This is an account of results in PubChem BioAssay.

Molecules are shown by their SMILES. Active and inactive are the calls of the source.

This assay in a line: splicing luciferase reporter signal modulators, primary screen, spliceosome inhibition project, cell-based, HEK293, splice +/- reporter (AID 1101).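 Also: HEK293 cells carrying a splicing-competent luciferase reporter gene; test concentration not given here.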 The note with it: luminescence, 24 h, higher = more signal, called active from +8 up or from −8 down.
Take `C[C@@H]1CC[C@H]2C(=O)O[C@@H](Cc3ccccc3)CN2[C@H]1c1ccc(Br)cc1`: the z-score was -0.387 (inactive).
Under `COc1ccc(O[C@H]2C=C[C@@H](c3ccccc3)O[C@@H]2CON=C(C)CCC(=O)OC[C@H]2O[C@H](c3ccccc3)C=C[C@@H]2Oc2ccc(OC)cc2)cc1` stands 0.114 (inactive).
For `O=C1[C@H]2[C@H]3[C@H](O)[C@H](O)CC(=NOCc4ccccc4)[C@@H]3CC[C@H]2C(=O)N1Cc1ccc2c(c1)OCO2`, the z-score is 0.631 (inactive).
Under `COC(=O)CC=C[C@@H](C)[C@@H](C=NO[C@@H]1O[C@H](COC(C)=O)[C@@H](OC(C)=O)[C@H](OC(C)=O)[C@H]1OC(C)=O)OC` stands 0.869 (inactive).
As for `COc1cccc([C@H]2Oc3ccc(OC)cc3C(=NOC[C@@H](O)[C@H]3O[C@@H]4OC(C)(C)O[C@@H]4[C@H]3O)[C@@H]2O)c1`, the z-score was -0.106 (inactive).
Then `O=C1C[C@@H](O)[C@@H](O)[C@@H]2[C@@H]3C(=O)N(Cc4ccccc4)C(=O)[C@@H]3CC[C@@H]12`, with 0.859 (inactive).
With `CO[C@H]1COC(=O)CC=C[C@@H](C)[C@H](OC)COC(=O)CCC[C@@H]1C`, the z-score is -1.16 (inactive).
Under `CCN1C(=O)[C@H]2[C@H]3[C@H](O)[C@H](O)CC(=NNC(=O)OCc4ccc(OC)cc4)[C@@H]3CC[C@H]2C1=O` stands 0.564 (inactive).
